Source: PubChem BioAssay (Tox21)
Calls of active or inactive are those of the source. Calls come from the whole dose curve.

target: Thyrotropin-releasing hormone receptor (Homo sapiens) (UniProt P34981); experiment: qHTS assay to identify small molecule agonists of the thyrotropin-releasing hormone receptor (TRHR) signaling pathway (AID 1346891); conditions: TRHR-HEK293 calcium fluorescence, agonist mode; series mostly up to 57.6 µM; activation: at the top concentration;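 note: HEK293 cells expressing TRHR with calcium dye readout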
From the text: National Center for Advancing Translational Sciences [NCATS] NIH Chemical Genomics Center [NCGC] U.S. Environmental Protection Agency [EPA] National Institutes of Environmental Health Sciences [NIEHS] National Toxicology Program [NTP] Assay overview: Thyrotropin-releasing hormone (TRH) receptor (TRHR) is a G-protein-coupled receptor which binds the tripeptide thyrotropin releasing hormone. TRHR is found in the brain and, when bound by TRH, acts (through phospholipase C) to increase intracellular inositol trisphosphate. It plays a crucial role in the anterior pituitary where it controls the synthesis and secretion of thyroid stimulating hormone and prolactin. The TRHR-Hek293 assay is a cell-based assay, and it has the potential to screen G protein-coupled receptors. A compound/drug can either activate (agonist) or suppress (antagonist) GPCRs that can be monitored by levels of intracellular calcium. Using this assay, the Tox21 10K compound library was screened to identify potential TRHR agonists.
Assay Protocol Summary: The TRHR-Hek293 cells were dispensed at 1500cells/4uL/well in 1536-well black-clear bottom plates using a Multidrop dispenser. After the assay plates were incubated at a 37 C/5% CO2 incubator for 18 hours, 4 uL of Dye-Loading Solution was added to each well. The plates were incubated at 37 C for 2 hours. For agonist mode, 23 nL of compounds dissolved in DMSO, positive controls or DMSO only was transferred to the assay plate by a pin tool. The fluorescence intensity in the plates was measured using FDSS 7000EX kinetic plate reader for 3 min at 1 sec intervals. Each test compound was measured at 15 concentrations and in triplicates.
% is set by controls: 0 for no effect and ±100 for the full control effect.

Thyrotropin-releasing hormone receptor (Homo sapiens), sequence (P34981 whole entry, looked up): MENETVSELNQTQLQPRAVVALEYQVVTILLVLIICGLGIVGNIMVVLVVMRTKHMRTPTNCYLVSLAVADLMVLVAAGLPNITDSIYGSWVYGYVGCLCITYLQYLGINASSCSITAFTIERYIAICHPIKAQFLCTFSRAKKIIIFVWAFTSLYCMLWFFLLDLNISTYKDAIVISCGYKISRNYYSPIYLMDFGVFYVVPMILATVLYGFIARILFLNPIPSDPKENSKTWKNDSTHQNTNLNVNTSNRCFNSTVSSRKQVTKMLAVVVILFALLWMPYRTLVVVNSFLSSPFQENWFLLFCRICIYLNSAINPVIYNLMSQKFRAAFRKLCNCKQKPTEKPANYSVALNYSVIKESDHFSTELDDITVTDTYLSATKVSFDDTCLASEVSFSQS

SMILES	activation
COC(=O)[C@H]1[C@H]2C[C@@H]3c4[nH]c5cc(OC)ccc5c4CCN3C[C@H]2C[C@@H](OC(=O)/C=C/c2ccc(O)c(OC)c2)[C@@H]1OC	3.58% [at 26.5 µM] (inactive)
NC1[C@H]2CN(c3nc4c(cc3F)c(=O)c(C(=O)O)cn4-c3ccc(F)cc3F)C[C@@H]12 (stereo not given in full)	0.021% [at 26.5 µM] (inactive)
CN1C(=O)OC(C)(C)C1=O	0.0434% (inactive)
CCCCCCCCC(CCCCCC)C(=O)O (stereo not given)	2.94% (inactive)
CC(C)=CCC/C(C)=C/CC/C(C)=C/C(=O)OCC(=O)[C@@]1(O)CC[C@H]2[C@@H]3CCC4=CC(=O)C=C[C@]4(C)[C@H]3[C@@H](O)C[C@@]21C	0.0146% [at 26.5 µM] (inactive)
CC(=O)[C@H]1[C@H](C#N)C[C@H]2[C@@H]3CC=C4C[C@@H](O)CC[C@]4(C)[C@H]3CC[C@@]21C	-0.141% [at 26.5 µM] (inactive)
N#CCCN(CCO)CCO	0.0636% (inactive)
C=C1c2cccc(O)c2C(O)=C2C(=O)[C@]3(O)C(O)=C(C(N)=O)C(=O)[C@@H](N(C)C)[C@@H]3[C@@H](O)[C@H]12	0.642% [at 26.5 µM] (inactive)
O=C(/C=C/c1ccccc1)OCCc1ccccc1	-0.0186% (inactive)
CN1CCCN=C1COC(=O)C(O)(c1ccccc1)C1CCCCC1 (stereo not given)	0.657% [at 26.5 µM] (inactive)
CCOC(=O)C1=C(C)NC(C)=C(C(=O)OC)C1c1cccc(Cl)c1Cl (stereo not given)	-0.0199% [at 26.5 µM] (inactive)
Cc1ccc(CO)cc1	-0.618% (inactive)
CC(=O)Nc1cc(S(=O)(=O)O)cc2cc(S(=O)(=O)O)c(N=Nc3ccccc3)c(O)c12	0.0445% (inactive)
CCC(C)COC(=O)CC(C)C (stereo not given)	0.0775% (inactive)
O=C1c2ccccc2C(=O)C1c1nc2ccccc2c(Br)c1O	0.0347% (inactive)
O=C1c2ccccc2C(=O)C1c1ccc(Br)cc1	-0.121% [at 26.5 µM] (inactive)
O[C@@H]1CO[C@H]2[C@@H]1OC[C@@H]2O	-0.318% [at 26.5 µM] (inactive)
CN(C)CCC=C1c2ccccc2C=Cc2ccccc21	0.0188% [at 26.5 µM] (inactive)
c1cc(N(CC2CO2)CC2CO2)ccc1Cc1ccc(N(CC2CO2)CC2CO2)cc1 (stereo not given)	7.63% (inactive)
OCCOCC#CCOCCO	0.0245% (inactive)

SMILES	activation
CC1(C)[C@@H](OC(=O)CCC(=O)O)CC[C@]2(C)[C@H]3C(=O)C=C4[C@@H]5C[C@@](C)(C(=O)O)CC[C@]5(C)CC[C@@]4(C)[C@]3(C)CC[C@@H]12	1.09% [at 26.5 µM] (inactive)
C[C@@H]1CN(CCCn2c3ccccc3c3ccccc32)C[C@H](C)N1	1.38% [at 26.5 µM] (inactive)
O=C1c2ccccc2C(=O)N1CCc1noc(-c2ccc(CN3CCCCCC3)s2)n1	0.309% (inactive)
CC(C)=CCC/C(C)=C/CC/C(C)=C/CCC(=O)OC/C=C(\C)CCC=C(C)C	-0.0094% [at 26.5 µM] (inactive)
Cc1cc(=O)c2c(O)c3c(O)cc(=O)c4c3c3c(cc(O)c1c23)C(C)(C)C=4O	12.7% [at 11.8 µM] (inactive)
CN1C(=O)N(c2ccccc2Br)Cc2cnc(Nc3ccc4c(c3)OCC(CO)O4)nc21 (stereo not given)	0.794% (inactive)
CC(=O)NC1(c2cccc(F)c2)CCN(CC[C@@]2(c3ccc(Cl)c(Cl)c3)CN(c3ccccc3)C(=O)CO2)CC1	14.8% (inactive)
C=C(C)CCCC(C)CCO (stereo not given)	0.336% (inactive)
Cc1ccccc1S	0.0139% [at 26.5 µM] (inactive)
CN1CCCC(n2nc(Cc3ccc(Cl)cc3)c3ccccc3c2=O)CC1 (stereo not given)	2.47% [at 26.5 µM] (inactive)
O=C(Cn1ccnc1[N+](=O)[O-])NCCO	0.0574% [at 26.5 µM] (inactive)
CC(C)=CC(=O)C=C(C)C	-0.207% (inactive)
CCOC(=O)OC(C)OC(=O)[C@@H]1N2C(=O)[C@@H](NC(=O)[C@H](N)c3ccccc3)[C@H]2SC1(C)C (stereo not given in full)	-0.0128% [at 26.5 µM] (inactive)
COc1ccc(OC(=O)N(CC(=O)O)Cc2ccc(OCCc3nc(-c4ccccc4)oc3C)cc2)cc1	1.73% [at 26.5 µM] (inactive)
COc1cc(C(=O)NC2CCN(C)CC2)ccc1Nc1ncc2c(n1)N(C1CCCC1)CC(F)(F)C(=O)N2C	0.0438% (inactive)
O=C1c2ccccc2C(=O)C1(O)O	-0.0001% (inactive)
C[C@H]1c2cccc(O)c2C(O)=C2C(=O)[C@]3(O)C(O)=C(C(N)=O)C(=O)[C@@H](N(C)C)[C@@H]3[C@@H](O)[C@@H]21	-0.271% [at 26.5 µM] (inactive)
O=C1c2ccccc2C(=O)c2c(O)c(O)cc(O)c21	1.56% (inactive)
CN1C(=O)c2ccccc2C1=O	-0.678% (inactive)
CCN(CC)CCNC(=O)COc1ccc(OC)cc1	0.154% [at 26.5 µM] (inactive)
